Consider eight compounds from PubChem BioAssay (Tox21).

Unmarked numbers belong to inactive results. Inconclusive results are not listed. Activity calls are given as the source filed them. Unless noted, calls follow the shape of the dose curve; as a rule, active = well fitted curve in the direction sought with a large enough effect in the repeat runs; inconclusive = weak or mixed curves; inactive = no such curve, though single readings can be large; an effect the other way counts as inactive or inconclusive.

The target of test [1] is Luciferin 4-monooxygenase (Photinus pyralis) (UniProt P08659). The test can be described thus: qHTS assay to identify small molecule inhibitors of firefly luciferase (AID 1224835). Also: % is scaled to controls: 0 for no effect and ±100 for the full control effect; nearly all actives have a fitted effect of over 25% in size. In a few lines:
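Inhibition of purified Photinus luciferase is measured by luminescence. Substrate levels (D-luciferin, ATP) sit at their KM values. Each compound is tested in a concentration series.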
For orientation: qHTS replaces the single test concentration by a dilution series.

Test [2] is described as follows: qHTS assay to identify small molecule agonists of the constitutive androstane receptor (CAR) signaling pathway - cell viability counter screen (AID 1224836). Also: % is scaled to controls: 0 for no effect and ±100 for the full control effect; nearly all actives have a fitted effect of over 45% in size. Summed up: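 23 h treatment, 37 C, 5% CO2. Cell line: HepG2 stably expressing hCAR with a CYP2B6-2.2kb construct. Co-treatment: PK11195, 0.75 uM final. Read-out: CellTiter-Fluor fluorescence intensity.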
For test [3], the target named is Nuclear receptor subfamily 1 group I member 3 (Homo sapiens) (UniProt Q14994). Put plainly: qHTS assay to identify small molecule antagonists of the constitutive androstane receptor (CAR) signaling pathway (AID 1224838). Also: % is scaled to controls: 0 for no effect and ±100 for the full control effect; nearly all actives have a fitted effect of over 40% in size. In a few lines:
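Compounds were titrated across 15 concentrations onto HepG2 cells double-stably expressing hCAR and a CYP2B6-2.2kb reporter, together with 50 nM CITCO (final). After 24 h at 37 C, luciferase activity was measured by luminescence.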

Test [4] can be described thus: qHTS assay to identify small molecule antagonists of the estrogen related receptor signaling pathway with the pleiotropic PPARgamma coactivator (PGC) from Tox21 10K library (AID 1224841; call rule not given here; also: potency is read from the fitted curve at half-maximal effect; actives are mostly falling curves and most rising ones were filed inactive; nearly all actives have a fitted effect of over 50% in size). In a few lines: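 Antagonism in this quantitative HTS is taken from loss of luciferase signal in PGC/ERR cells. Cells (2,000/well) are treated with compounds in DMSO after a 6 h settling period and read by One-Glo luminescence after 18 h.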

Test [5] can be described thus: qHTS assay to identify small molecule agonists of the estrogen related receptor signaling pathway with the pleiotropic PPARgamma coactivator (PGC) from Tox21 10K library (AID 1224842). Also: % is scaled to controls: 0 for no effect and ±100 for the full control effect; nearly all actives have a fitted effect of over 15% in size. In a few lines:
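Luminescence from One-Glo (30 min, room temperature) measured after PGC/ERR cells had 18 h at 37 C with pinned compound (23 nL in DMSO). Cells had been seeded at 2,000 per well and pre-incubated 6 h.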

Test [6] is described as follows: qHTS assay to identify small molecule agonists of the hypoxia (HIF-1) signaling pathway - cell viability counter screen (AID 1224844; calls by dose curve; also: % is scaled to controls: 0 for no effect and ±100 for the full control effect; nearly all actives have a fitted effect of over 50% in size). Summed up:
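Tox21 10K compounds were added to HRE-bla ME-180 cells (0.5% dialyzed FBS) and incubated 17 hrs at 37C; ATP-based CellTiter-Glo luminescence then reported cell viability in the same wells.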

Test [7] in a line: qHTS assay to identify small molecule agonists of H2AX (AID 1224845; active = well fitted activation curve with a large enough effect in the signal ratio in the repeat runs, not every such curve was filed as active; the % refers to the signal ratio; also: % is scaled to controls: 0 for no effect and ±100 for the full control effect). Summed up: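 Phospho-H2AX Ser139 measured by HTRF (ex 320 nm; em 665 and 620 nm) after 24 hr antibody incubation. Compounds, 15 concentrations, 0.76% DMSO, were applied to CHO-K1 cells for 3hr at 37C before lysis.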
Test [8] can be described thus: qHTS assay to identify small molecule antagonists of the estrogen related receptor (ERR) signaling pathway from Tox21 library (AID 1224848). Also: potency is read from the fitted curve at half-maximal effect; nearly all actives have a fitted effect of over 50% in size. In a few lines: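 Antagonist-mode screen of the Tox21 10K library in an NTP-provided ERR reporter cell line; 18 h compound exposure at 37 C, luminescence measured with ONE-Glo.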
Test [9] is described as follows: qHTS assay to identify small molecule agonists of the estrogen related receptor (ERR) signaling pathway from Tox21 library (AID 1224849; calls by dose curve; also: % is scaled to controls: 0 for no effect and ±100 for the full control effect; nearly all actives have a fitted effect of over 15% in size). As to conditions: ERR reporter cell line, ONE-Glo luciferase, 18 h; at 92.4 µM (top of the series) unless noted. In a few lines: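 Agonist signal is luciferase luminescence from an ERR reporter cell line treated 18 h at 37 C with DMSO-dissolved compounds, read 30 min after ONE-Glo addition at room temperature.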

The nature of test [10]: A CellTox Green Cytotoxicity Assay to monitor cytotoxicity in HEK293 cells - 0 hour (AID 1224869). Also: % is scaled to controls: 0 for no effect and ±100 for the full control effect; nearly all actives have a fitted effect of over 50% in size. In a few lines:
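Cytotoxicity was tracked continuously in HEK293 cells by a DNA-binding dye excluded from viable cells. Compounds were transferred in DMSO 5 h after seeding; fluorescence was recorded at intervals up to 40 h.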

Test [11] can be described thus: qHTS RealTime-Glo MT Cell Viability Assay in HepG2 cells - 40 hour (AID 1224870). Also: nearly all actives have a fitted effect of over 50% in size. Also: potency is read from the fitted curve at half-maximal effect. Summed up:
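Real-time viability: cells seeded at 600 per well together with NanoLuc and cell-permeant prosubstrate, compounds added after 5 h incubation. Luminescence tracked at 0, 8, 16, 24, 32 and 40 h of exposure.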

The nature of test [12]: qHTS assay to identify small molecule antagonists of the constitutive androstane receptor (CAR) signaling pathway - cell viability counter screen (AID 1224837). Also: % is scaled to controls: 0 for no effect and ±100 for the full control effect; nearly all actives have a fitted effect of over 45% in size. Summed up:
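Multiplexed cytotoxicity read-out for the CAR antagonist screen: double-stable HepG2-CYP2B6-hCAR cells co-treated with 50 nM CITCO (final) and compound over 15 concentrations, incubated 23 hr, then assessed by CellTiter-Fluor fluorescence.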

Test [13] is described as follows: qHTS assay to identify small molecule agonists of H2AX - cell viability counter screen (AID 1224847; calls by dose curve; also: nearly all actives have a fitted effect of over 30% in size; also: potency is read from the fitted curve at half-maximal effect). In a few lines: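 Compounds tested at 15 concentrations were incubated 3 hr at 37C with wild-type CHO-K1 cells; cellular ATP-based luminescence (CellTiter-Glo) indicated viability.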
Test [14] can be described thus: qHTS RealTime-Glo MT Cell Viability Assay in HepG2 cells - 24 hour (AID 1224867). Also: nearly all actives have a fitted effect of over 50% in size. Also: potency is read from the fitted curve at half-maximal effect. In a few lines:
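Luminescence read-out: viable HepG2 cells reduce a prosubstrate to a NanoLuc substrate, giving a signal proportional to live cell number. Reads taken at 0, 8, 16, 24, 32 and 40 h of compound exposure at 37 C.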

A short description of test [15]: qHTS RealTime-Glo MT Cell Viability Assay in HEK293 cells - 32 hour (AID 1224868). Also: nearly all actives have a fitted effect of over 50% in size. Also: potency is read from the fitted curve at half-maximal effect. Summed up: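 Nonlytic real-time viability readout: viable cells convert prosubstrate to NanoLuc substrate, giving luminescence proportional to live cell number. HEK293, 600 cells/well, compound added after 5 h, continuous culture at 37 C.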
Test [16] is described as follows: qHTS assay to identify small molecule antagonists of the estrogen related receptor signaling pathway with the pleiotropic PPARgamma coactivator (PGC) from Tox21 10K library - cell viability counter screen (AID 1224840; active = well fitted cell-killing curve with a large enough effect in the repeat runs, not every such curve was filed as active; also: % is scaled to controls: 0 for no effect and ±100 for the full control effect; nearly all actives have a fitted effect of over 40% in size). Summed up: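 Step one, plate 2,000 PGC/ERR cells per well; step two, incubate 6 h at 37 C/5% CO2; step three, pin-transfer compounds; step four, incubate 17.5 h; step five, add CellTiter-Fluor and read fluorescence after 30 min.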

A short description of test [17]: qHTS assay to identify small molecule agonists of the hypoxia (HIF-1) signaling pathway (AID 1224846; active = well fitted activation curve with a large enough effect in the signal ratio in the repeat runs, not every such curve was filed as active; the % refers to the signal ratio; also: % is scaled to controls: 0 for no effect and ±100 for the full control effect). In a few lines:
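Steps: seed ME-180 HRE-bla cells (2,000/well, 0.5% dialyzed FBS); incubate 5 hrs at 37C; pin-transfer compounds or DMSO; incubate 17 hrs; add LiveBLAzer B/G substrate CCF4-AM; measure reporter activation by FRET.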

Test [18] deals with Thyrotropin receptor (Homo sapiens) (UniProt P16473). Put plainly: qHTS assay to identify small molecule agonists of the thyroid stimulating hormone receptor (TSHR) signaling pathway (AID 1224843; calls by dose curve; also: % is scaled to controls: 0 for no effect and ±100 for the full control effect; nearly all actives have a fitted effect of over 45% in size). Summed up:
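Screening of the Tox21 10K collection used HEK293 cells engineered with TSHR at 800 cells per well. After a 30-min room-temperature compound exposure, HTRF cAMP reagents were added and fluorescence recorded 1 h later.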

The target in test [19] is Nuclear receptor subfamily 1 group I member 3 (Homo sapiens) (UniProt Q14994). The test can be described thus: qHTS assay to identify small molecule agonists of the constitutive androstane receptor (CAR) signaling pathway (AID 1224839).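 Also: HepG2 cells stably carrying human CAR and a CYP2B6 luciferase reporter; % is scaled to controls: 0 for no effect and ±100 for the full control effect; nearly all actives have a fitted effect of over 15% in size.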 Summed up: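 Compounds tested at 15 concentrations on HepG2 cells stably harbouring hCAR and CYP2B6-2.2kb reporter constructs, co-treated with PK11195 (0.75 uM final), 24 h at 37 C; luminescent reporter signal quantified.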
Chain of Nuclear receptor subfamily 1 group I member 3 (Homo sapiens) (Q14994 whole entry, looked up): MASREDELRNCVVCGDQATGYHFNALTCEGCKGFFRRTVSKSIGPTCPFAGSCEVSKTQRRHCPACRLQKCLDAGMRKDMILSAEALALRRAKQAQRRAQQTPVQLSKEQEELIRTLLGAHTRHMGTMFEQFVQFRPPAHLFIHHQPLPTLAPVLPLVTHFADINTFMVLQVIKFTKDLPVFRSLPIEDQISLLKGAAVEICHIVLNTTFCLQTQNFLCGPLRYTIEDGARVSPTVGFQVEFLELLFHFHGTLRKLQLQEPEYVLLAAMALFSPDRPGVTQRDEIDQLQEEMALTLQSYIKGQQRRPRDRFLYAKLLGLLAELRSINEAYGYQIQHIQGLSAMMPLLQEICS

Chain of Luciferin 4-monooxygenase (Photinus pyralis) (P08659 whole entry, looked up): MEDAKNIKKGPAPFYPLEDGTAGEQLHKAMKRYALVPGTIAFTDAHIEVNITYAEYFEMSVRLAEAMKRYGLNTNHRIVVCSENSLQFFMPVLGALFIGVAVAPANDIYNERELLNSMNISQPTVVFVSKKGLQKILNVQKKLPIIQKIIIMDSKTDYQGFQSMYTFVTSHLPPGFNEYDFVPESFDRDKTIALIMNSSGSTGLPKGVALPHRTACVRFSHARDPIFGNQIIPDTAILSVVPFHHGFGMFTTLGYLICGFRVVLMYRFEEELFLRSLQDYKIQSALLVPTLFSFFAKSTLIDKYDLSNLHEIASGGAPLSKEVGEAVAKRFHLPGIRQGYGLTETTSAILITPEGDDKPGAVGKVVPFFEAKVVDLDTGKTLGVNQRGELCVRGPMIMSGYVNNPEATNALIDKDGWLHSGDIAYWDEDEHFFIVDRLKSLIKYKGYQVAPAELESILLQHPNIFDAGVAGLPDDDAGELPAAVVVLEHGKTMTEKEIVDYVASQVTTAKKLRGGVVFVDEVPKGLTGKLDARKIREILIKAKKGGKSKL
Chain of Thyrotropin receptor (Homo sapiens) (P16473 whole entry, looked up): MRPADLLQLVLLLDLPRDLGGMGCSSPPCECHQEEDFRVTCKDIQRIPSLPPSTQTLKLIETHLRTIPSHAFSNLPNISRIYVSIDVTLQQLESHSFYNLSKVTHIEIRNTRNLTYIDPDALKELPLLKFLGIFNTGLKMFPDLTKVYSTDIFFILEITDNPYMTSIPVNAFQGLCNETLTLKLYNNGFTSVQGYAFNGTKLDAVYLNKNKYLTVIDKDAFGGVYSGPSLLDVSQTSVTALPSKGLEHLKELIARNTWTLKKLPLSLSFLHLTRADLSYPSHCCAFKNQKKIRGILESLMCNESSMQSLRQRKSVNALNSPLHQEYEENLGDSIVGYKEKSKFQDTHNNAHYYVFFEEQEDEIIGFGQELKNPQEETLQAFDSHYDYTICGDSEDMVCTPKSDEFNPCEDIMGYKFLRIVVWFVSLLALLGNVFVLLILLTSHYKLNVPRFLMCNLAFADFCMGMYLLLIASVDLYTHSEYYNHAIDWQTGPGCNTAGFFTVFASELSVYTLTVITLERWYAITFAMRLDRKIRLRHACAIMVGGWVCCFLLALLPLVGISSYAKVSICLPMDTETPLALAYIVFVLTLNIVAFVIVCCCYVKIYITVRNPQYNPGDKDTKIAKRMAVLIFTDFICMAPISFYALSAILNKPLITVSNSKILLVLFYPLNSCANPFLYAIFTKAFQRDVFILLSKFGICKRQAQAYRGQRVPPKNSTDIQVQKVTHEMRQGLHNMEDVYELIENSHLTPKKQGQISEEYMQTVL

Consider `COCCOC(=O)C1=C(C)NC(C)=C(C(=O)OC/C=C/c2ccccc2)C1c1cccc([N+](=O)[O-])c1` (stereo not drawn), for which the Potency entry in test [1], in test [2], in [3], in [5], in [6] and in test [7] was “inactive” throughout. For the same compound, the Potency result in [10] and in test [11] was “inactive” throughout. For the same compound, the Potency in [4] was 23.7 µM (active); in test [8] it was 7.5 µM (active). In addition, the activity change, positive = activation in test [9] was -61.8% [at 42.5 µM].
As to `CC1C2CC(CC2C2CCCC(O)C2)C1(C)C` (stereo not drawn), the Potency result in [1], in test [2], in [12], in test [14], in test [15] and in test [10] was “inactive” throughout. Also, the Potency entry in test [11] was “inactive”. Also, in test [13], the Potency is 89.8 µM (active).
Consider `CC1=NN(c2ccc(C(=O)O)cc2)C(=O)C1`, for which the Potency result in [1], in [2], in test [12], in test [3], in [16] and in [6] was “inactive” each time. In addition, the Potency entry in [13], in [14], in [15], in test [10] and in test [11] was “inactive” throughout. Besides, the outcome in [17] was inactive.
Take `CC[C@H](NC(=O)c1cc(F)ccc1NS(=O)(=O)c1cccc2cccnc12)c1ccccc1`: the Potency result in [1], in test [2], in [12], in test [5], in [18] and in test [13] was “inactive” in each case. In addition, the Potency entry in test [15] and in test [10] was “inactive” each time. Further, the Potency was 32.5 µM (active) in test [8], 52 µM (active) in test [14] and 52 µM (active) in test [11]. In test [9], the activity change, positive = activation is -48.4%.
`CCCCN(CCCC)C(=S)SSC(=S)N(CCCC)CCCC`: the Potency entry in [2], in test [12], in test [16], in test [18], in test [14] and in [11] was “inactive” in each case. Besides, the values for the Potency in [13] and in [15] were 112 µM (active) and 43.2 µM (active), respectively.
Regarding `COc1cc2ncnc(Nc3ccc(F)c(Cl)c3)c2cc1OCCCN1CCOCC1`, the Potency entry in test [1], in [3], in test [19], in test [5], in test [18] and in test [7] was “inactive” throughout. In addition, the Potency entry in [10] was “inactive”. The compound was classed as inactive in [17]. In addition, the Potency in test [13] was 55.2 µM (active); in [8] it was 13.3 µM (active); in [15], 9.52 µM (active); in [11] it was 26.8 µM (active). Further, the activity change, positive = activation in test [9] is -47.8% [at 42.5 µM].
In the case of `O=C(CCCCCCCCC#CI)Oc1ccccc1`, the Potency result in test [1], in test [2], in test [12], in test [19], in [16] and in [18] was “inactive” each time. The Potency entry in [6], in [7], in test [13] and in test [10] was “inactive” each time. Besides, the outcome in test [17] was inactive. In addition, in test [11], the Potency was 2.39 µM (active).
On to `Cc1oc(C)c(C(=O)Nc2ccccc2)c1C`, for which the Potency result in test [2], in [12], in [16], in [5], in [6] and in [14] was “inactive” throughout. Also, the Potency result in [10] and in test [11] was “inactive” throughout. In addition, in [17], the call was inactive. Besides, the Potency is 17.2 µM (active) in test [8] and 24.5 µM (active) in test [15]. Also, the activity change, positive = activation in [9] was -47.2%.
